The results in this text go back to PubChem BioAssay (Tox21).

The nature of experiment [1]: Nuclear factor erythroid 2-related factor 2/antioxidant responsive element (Nrf2/ARE) small molecule agonists: qHTS cell viability counter screen in human keratinocytes (AID 1919968; active = well fitted curve in the direction sought with a large enough effect in the repeat runs; an effect the other way counts as inactive or inconclusive; note: nearly all actives have a fitted effect of over 55% in size). The gist of the method:
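Fluorescence read-out from CellTiter-Fluor after 1 h at 37 C. Wells held HaCaT-derived ARE-luciferase reporter cells (1,500/well) treated 23 h with DMSO-dissolved compounds. Run in the same wells as the luciferase agonist read.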

For experiment [2], the target named is Gonadotropin-releasing hormone receptor (Homo sapiens) (UniProt P30968). The experiment can be described thus: Human gonadotropin-releasing hormone receptor (GnRHR) small molecule agonists, calcium flux assay in GnRHR-HEK293 cells (AID 1920063). Note: nearly all actives have a fitted effect of over 35% in size. The gist of the method: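 Calcium-dye fluorescence, Ex/Em=480/540, recorded every 1 sec over 3 min after compound addition to GnRHR-HEK293 cells. Cells had been seeded 18 hours earlier and dye-loaded for 1 hour at 37 C. Fifteen concentrations, triplicates.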

In experiment [3] the target is KiSS-1 receptor (Homo sapiens) (UniProt Q969F8). As to the kind of experiment: Human kisspeptin (KISS1R) small molecule agonists, calcium flux assay in KISS1R-HEK293 cells (AID 1920064; active = well fitted curve in the direction sought with a large enough effect in the repeat runs; an effect the other way counts as inactive or inconclusive). An outline of the steps:
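Calcium flux read-out: kinetic fluorescence at Ex/Em=480/540, 1 s intervals over 3 min, after pin-tool compound addition to dye-loaded KISS1R-HEK293 cells. Fifteen concentrations, triplicates.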

A short description of experiment [4]: G protein-coupled receptor (GPCR) small molecule agonists, calcium flux assay: HEK293 wild type cell line counter screen (AID 1920065). The gist of the method:
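Agonist mode; 18 h seeding at 37 C, 1 h dye load at 37 C; compounds pinned from DMSO, ATP as positive control; kinetic fluorescence 480/540 nm, 3 min, 1 s reads; 15 concentrations, triplicate.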

Experiment [5] is described as follows: p53 small molecule agonists, cell-based qHTS assay with human liver microsomes: qHTS cell viability counter screen (AID 1963579). Note: nearly all actives have a fitted effect of over 45% in size. The gist of the method: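 Metabolically activated exposure: compounds, human liver microsomes and NADPH (0.5 mg/mL final apiece) were added to p53RE-bla cells seeded 5 h earlier, left 16 h at 37 C, and then assessed for viability by CellTiter-Glo luminescence.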

Experiment [6] can be described thus: cAMP Responsive Elements (CRE) small molecule antagonists, cell-based qHTS assay (AID 1963591; active = well fitted inhibition curve with a large enough effect in the signal ratio in the repeat runs, not every such curve was filed as active; the % refers to the signal ratio). The gist of the method: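 HEK293T CRE-bla; 18 h preincubation; compound pin-transfer; NKH477 0.25 uM final, 3 h, 37 C; LiveBLAzer FRET substrate 2 h RT.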
Experiment [7] deals with Beta-2 adrenergic receptor (Homo sapiens) (UniProt P07550). As to the kind of experiment: Adrenergic beta2 receptor (ADRB2) small molecule antagonists, cell-based qHTS assay (AID 1963592). Note: series mostly up to about 92 µM; nearly all actives have a fitted effect of over 50% in size. An outline of the steps: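 Assay format: CHO-ADRB2 cells, 18-20hr seeding at 37C/5% CO2, then compound plus 1nM isoproterenol agonist mix for 0.5hr RT. Homogeneous time-resolved fluorescence cAMP detection after 1hr, expressed as 665/615 nm ratio.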

The target is the same in experiment [8]. The experiment can be described thus: Adrenergic beta2 receptor (ADRB2) small molecule agonists, cell-based qHTS assay (AID 1963593).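 Note: CHO cells stably overexpressing human ADRB2.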 The gist of the method:
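CHO cells stably over-expressing ADRB2 were plated overnight at 37C, then dosed with compounds plus a stimulation mix containing 100uM IBMX and 25uM Ro-20-1724 for 0.5hr at room temperature. cAMP was measured by HTRF competition, 1hr.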

Experiment [9] addresses D(2) dopamine receptor (Homo sapiens) (UniProt P14416). As to the kind of experiment: Dopamine D2 receptor (DRD2) small molecule agonists, cell-based qHTS assay (AID 1963594). Note: nearly all actives have a fitted effect of over 35% in size. An outline of the steps: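 HEK293 cells stably expressing human DRD2, pre-treated with PDE inhibitor Ro20-1724 (0.1 mM final) and compound 10 min at room temperature, then stimulated with NKH477 (200nM […]) for 30 min. cAMP read by HTRF (665/620 nm).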

For experiment [10] the target is unchanged. The experiment can be described thus: Dopamine D2 receptor (DRD2) small molecule antagonists, cell-based qHTS assay (AID 1963595; active = well fitted inhibition curve with a large enough effect in the signal ratio in the repeat runs, with a control signal flat; the % refers to the signal ratio). An outline of the steps:
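Antagonist mode in DRD2-HEK293 cells: after compound addition with 0.1 mM Ro20-1724, cells received quinpirole (12 nM) and NKH477 (200 nM) for 30 min at room temperature; HTRF cAMP read after 1 h detection.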

Experiment [11] can be described thus: p53 small molecule agonists, cell-based qHTS assay with rat liver microsomes: qHTS cell viability counter screen (AID 1963580). Note: nearly all actives have a fitted effect of over 45% in size. An outline of the steps:
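After the beta-lactamase ratio was read, CellTiter-Glo was added to the same wells and luminescence measured at 30 min; cells had been treated 16 h at 37 C with compounds, rat liver microsomes and NADPH (0.5 mg/mL final each).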

The nature of experiment [12]: p53 small molecule agonists, cell-based qHTS assay: qHTS cell viability counter screen (AID 1963581). Note: nearly all actives have a fitted effect of over 45% in size. An outline of the steps:
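Cytotoxicity read-out: ATP-based luminescence (CellTiter-Glo, 30 min RT) measured in the same wells as the p53 reporter assay, HCT-116 p53RE-bla cells, 16 h compound exposure at 37 C.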

In experiment [13] the target is 5-hydroxytryptamine receptor 2A (Homo sapiens) (UniProt P28223). The experiment can be described thus: 5-hydroxytryptamine receptor 2A (HTR2A) small molecule antagonists, cell-based qHTS assay (AID 1963586). Note: nearly all actives have a fitted effect of over 45% in size. The gist of the method: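 CHO cells stably expressing human HTR2A were plated for 18 h at 37 C, then loaded with calcium dye for 1 h. Compounds were preincubated 5 min at room temperature before DOI (4 nM solution) was added. Kinetic fluorescence was read for 3 min.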

Experiment [14] shares this target. The experiment can be described thus: 5-hydroxytryptamine receptor 2A (HTR2A) small molecule agonists, cell-based qHTS assay (AID 1963587). Note: nearly all actives have a fitted effect of over 30% in size. The gist of the method:
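CHO cells stably expressing human HTR2A, plated 18 h, loaded with calcium dye 1 h at 37 C. Agonist mode: compounds added and intracellular calcium fluorescence recorded kinetically for 2 min at 1 sec intervals.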

The target in experiment [15] is Muscarinic acetylcholine receptor M1 (Homo sapiens) (UniProt P11229). The experiment can be described thus: Cholinergic receptor muscarinic 1 (CHRM1) small molecule antagonists, cell-based qHTS assay (AID 1963588). Note: nearly all actives have a fitted effect of over 40% in size. Note: potency is the fitted concentration of half-maximal effect. An outline of the steps: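 Compounds were tested at 15 concentrations in three independent runs. Dye-loaded CHRM1-CHO cells were exposed 5 min at room temperature before stimulation by acetylcholine added at 50nM. Intracellular calcium was read kinetically on FDSS for 3 min.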

The target is the same in experiment [16]. As to the kind of experiment: Cholinergic receptor muscarinic 1 (CHRM1) small molecule agonists, cell-based qHTS assay (AID 1963589). Note: nearly all actives have a fitted effect of over 35% in size. The gist of the method: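 Calcium flux read-out: kinetic fluorescence at 1 sec intervals after pin-tool compound addition to dye-loaded CHRM1-CHO cells (human M1). Agonist mode; 15 concentrations tested in triplicate independent runs.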

Experiment [17] is described as follows: cAMP Responsive Elements (CRE) small molecule agonists, cell-based qHTS assay (AID 1963590). The gist of the method:
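Beta-lactamase reporter readout: LiveBLAzer B/G FRET substrate, 2 h at room temperature, added after 3 h compound treatment of CRE-bla HEK 293T cells at 37 C/5% CO2.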

The nature of experiment [18]: p53 small molecule agonists, cell-based qHTS assay (AID 1963582; active = well fitted activation curve with a large enough effect in the signal ratio in the repeat runs, not every such curve was filed as active; the % refers to the signal ratio). The gist of the method: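 Fluorescence intensity read-out of a beta-lactamase reporter under a p53 response element. Cells were exposed to DMSO-dissolved compounds for 16 h at 37 C, then developed with FRET substrate for 2 h at RT.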

The structures appear in SMILES notation. Unmarked numbers belong to inactive results. Inconclusive results are not listed. Active and inactive are the calls of the source. Unless noted, calls come from the whole dose curve.
% is set by controls: 0 for no effect and ±100 for the full control effect.

Sequence of 5-hydroxytryptamine receptor 2A (Homo sapiens) (P28223 whole entry, looked up): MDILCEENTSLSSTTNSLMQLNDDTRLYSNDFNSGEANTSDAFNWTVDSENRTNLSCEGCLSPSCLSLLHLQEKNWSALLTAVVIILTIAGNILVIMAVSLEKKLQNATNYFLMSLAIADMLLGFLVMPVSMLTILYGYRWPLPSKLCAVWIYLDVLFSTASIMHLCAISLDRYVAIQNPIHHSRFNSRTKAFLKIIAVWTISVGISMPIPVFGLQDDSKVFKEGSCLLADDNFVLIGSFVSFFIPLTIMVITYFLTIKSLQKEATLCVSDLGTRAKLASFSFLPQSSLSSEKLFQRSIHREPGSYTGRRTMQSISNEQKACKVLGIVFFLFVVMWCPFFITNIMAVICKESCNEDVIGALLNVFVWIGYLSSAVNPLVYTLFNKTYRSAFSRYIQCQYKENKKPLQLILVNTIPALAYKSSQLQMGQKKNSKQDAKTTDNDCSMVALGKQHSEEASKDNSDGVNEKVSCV
Sequence of Muscarinic acetylcholine receptor M1 (Homo sapiens) (P11229 whole entry, looked up): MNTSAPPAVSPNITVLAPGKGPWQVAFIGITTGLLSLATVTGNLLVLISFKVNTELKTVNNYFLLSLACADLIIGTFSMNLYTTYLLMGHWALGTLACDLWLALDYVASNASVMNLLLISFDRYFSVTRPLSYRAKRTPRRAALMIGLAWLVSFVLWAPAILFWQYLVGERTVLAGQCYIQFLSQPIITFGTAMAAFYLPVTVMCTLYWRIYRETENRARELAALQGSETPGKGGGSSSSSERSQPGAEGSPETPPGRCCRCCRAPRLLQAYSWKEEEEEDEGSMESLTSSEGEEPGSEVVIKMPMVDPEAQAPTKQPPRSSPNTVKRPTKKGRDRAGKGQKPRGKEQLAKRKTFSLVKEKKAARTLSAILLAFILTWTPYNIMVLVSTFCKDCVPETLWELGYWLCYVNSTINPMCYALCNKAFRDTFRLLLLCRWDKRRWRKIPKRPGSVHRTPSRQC
Sequence of KiSS-1 receptor (Homo sapiens) (Q969F8 whole entry, looked up): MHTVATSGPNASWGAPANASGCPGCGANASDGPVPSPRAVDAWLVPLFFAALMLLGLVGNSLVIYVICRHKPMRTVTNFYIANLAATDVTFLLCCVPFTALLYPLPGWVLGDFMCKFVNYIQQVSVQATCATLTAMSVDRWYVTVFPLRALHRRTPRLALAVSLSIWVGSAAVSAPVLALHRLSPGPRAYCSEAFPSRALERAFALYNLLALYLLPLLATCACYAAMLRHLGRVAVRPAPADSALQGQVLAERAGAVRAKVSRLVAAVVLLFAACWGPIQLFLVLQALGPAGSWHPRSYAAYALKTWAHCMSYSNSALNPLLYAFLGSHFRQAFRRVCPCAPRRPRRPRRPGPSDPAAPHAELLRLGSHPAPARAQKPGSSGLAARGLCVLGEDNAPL
Sequence of D(2) dopamine receptor (Homo sapiens) (P14416 whole entry, looked up): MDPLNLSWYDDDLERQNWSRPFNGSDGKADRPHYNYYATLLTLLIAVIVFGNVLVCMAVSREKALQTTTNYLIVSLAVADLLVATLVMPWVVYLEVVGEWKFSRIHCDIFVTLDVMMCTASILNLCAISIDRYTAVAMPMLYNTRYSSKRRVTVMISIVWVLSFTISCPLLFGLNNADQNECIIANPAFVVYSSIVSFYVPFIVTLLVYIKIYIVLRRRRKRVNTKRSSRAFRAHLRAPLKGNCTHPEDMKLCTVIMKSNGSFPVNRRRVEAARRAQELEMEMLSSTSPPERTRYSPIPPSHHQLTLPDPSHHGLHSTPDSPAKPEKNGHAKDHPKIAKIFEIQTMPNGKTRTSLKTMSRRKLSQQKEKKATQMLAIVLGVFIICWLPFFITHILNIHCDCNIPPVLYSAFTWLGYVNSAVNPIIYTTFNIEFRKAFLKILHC
Sequence of Gonadotropin-releasing hormone receptor (Homo sapiens) (P30968 whole entry, looked up): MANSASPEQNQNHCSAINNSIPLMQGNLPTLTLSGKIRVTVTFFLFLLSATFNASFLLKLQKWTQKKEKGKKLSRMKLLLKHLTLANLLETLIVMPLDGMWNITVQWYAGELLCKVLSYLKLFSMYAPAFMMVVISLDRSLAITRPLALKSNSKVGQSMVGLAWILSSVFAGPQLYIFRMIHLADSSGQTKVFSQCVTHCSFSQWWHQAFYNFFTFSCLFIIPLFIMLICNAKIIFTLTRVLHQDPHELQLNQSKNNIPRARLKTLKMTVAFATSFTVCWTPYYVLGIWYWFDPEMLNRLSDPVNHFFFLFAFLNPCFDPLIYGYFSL
Sequence of Beta-2 adrenergic receptor (Homo sapiens) (P07550 whole entry, looked up): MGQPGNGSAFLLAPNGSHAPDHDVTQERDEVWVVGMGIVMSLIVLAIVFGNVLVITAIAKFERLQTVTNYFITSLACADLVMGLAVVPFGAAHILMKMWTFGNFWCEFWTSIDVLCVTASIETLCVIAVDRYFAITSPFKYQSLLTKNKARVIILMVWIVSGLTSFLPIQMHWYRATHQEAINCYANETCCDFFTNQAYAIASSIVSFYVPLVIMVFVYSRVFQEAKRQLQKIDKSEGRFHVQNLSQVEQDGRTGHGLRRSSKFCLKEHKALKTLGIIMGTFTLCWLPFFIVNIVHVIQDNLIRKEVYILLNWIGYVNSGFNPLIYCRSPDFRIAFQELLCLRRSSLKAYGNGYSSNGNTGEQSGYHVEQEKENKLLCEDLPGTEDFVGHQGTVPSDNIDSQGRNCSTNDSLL

For `CC(=O)Nc1ccc2c(c1)Cc1ccccc1-2`, the Potency entry in experiment [1], in experiment [2], in experiment [3], in experiment [4], in experiment [5] and in [6] was “inactive” throughout. The Potency result in experiment [7], in [8], in experiment [9] and in [10] was “inactive” each time.
In the case of `Nc1c(Cl)c(Cl)c(Cl)c(Cl)c1Cl`, the Potency result in [1], in [2], in experiment [3], in [4], in [5] and in experiment [11] was “inactive” in each case. Also, the Potency entry in [12], in [13], in experiment [14], in experiment [15], in [16] and in [17] was “inactive” in each case. Besides, the Potency result in experiment [7] and in [10] was “inactive” throughout.
In the case of `CC(C)Oc1cccc(NC(=O)c2ccccc2C(F)(F)F)c1`, the Potency entry in experiment [1], in experiment [2], in experiment [3], in [4], in experiment [5] and in experiment [18] was “inactive” in each case. Further, the Potency result in [14] and in experiment [9] was “inactive” each time. Besides, the Potency in experiment [15] is 0.0119 µM (active).
In the case of `O=C(Nc1ccccc1)N(Cc1ccc(Cl)cc1)C1CCCC1`, the Potency result in [1], in experiment [2], in experiment [3], in experiment [4], in experiment [5] and in experiment [11] was “inactive” each time. Besides, the Potency entry in experiment [12], in [13], in experiment [14], in [7], in experiment [8] and in experiment [9] was “inactive” throughout. Besides, the Potency result in experiment [10] is “inactive”. Further, in [15], the Potency was 37.5 µM (active).
On to `CC(=O)[O-].CC(=O)[O-].CC(=O)[O-].[Cr+3]`, for which the Potency result in experiment [1], in [2], in [3], in [4], in experiment [5] and in [12] was “inactive” throughout. The Potency result in experiment [13], in experiment [14], in experiment [15], in [16], in [6] and in experiment [7] was “inactive” each time. Further, the Potency result in [9] and in [10] was “inactive” each time.
For `COP(=S)(OC)Oc1nc(Cl)c(Cl)cc1Cl`, the Potency entry in experiment [1], in experiment [2], in experiment [3], in [4], in experiment [5] and in experiment [11] was “inactive” each time. Also, the Potency entry in experiment [18], in experiment [13], in experiment [14], in experiment [15], in experiment [16] and in experiment [8] was “inactive” in each case. Moreover, the Potency entry in [9] and in experiment [10] was “inactive” throughout.
On to `C#CCC1=C(C)C(OC(=O)C2C(C=C(C)C)C2(C)C)CC1=O` (stereo not given), for which the Potency result in experiment [1], in experiment [2], in experiment [3], in [4], in experiment [5] and in experiment [12] was “inactive” each time. For the same molecule, the Potency result in experiment [13], in [14], in [16], in [7] and in [9] was “inactive” each time. The Potency in experiment [15] was 11.8 µM (active).
As for `C=CCOC(=O)c1ccccc1N`, the Potency result in experiment [1], in experiment [2], in experiment [3], in experiment [5], in experiment [11] and in experiment [12] was “inactive” throughout. Further, the Potency entry in experiment [13], in [14], in experiment [15], in [16], in experiment [17] and in experiment [7] was “inactive” throughout. Further, the Potency entry in [9] and in [10] was “inactive” in each case.
For the molecule `CC(=O)[O-].CC(=O)[O-].CC(=O)[O-].[Sb+3]`, the activity change, negative = cytotoxicity in experiment [1] is 0.851% [at 3.27 µM]; in experiment [5], 0.868% [at 2.33 µM]; in experiment [11] it was -3.59% [at 2.33 µM]; in experiment [12], 11.8% [at 2.33 µM]. Moreover, the activity change in experiment [2] was 0.655% [at 2.04 µM, active compounds read high]. In addition, the activation in experiment [3] is 14% [at 2.72 µM]; in experiment [14], -0.125% [at 2.65 µM]; in experiment [16], -0.154% [at 2.72 µM]; in [17], -0.0591% [at 3.27 µM]; in experiment [9], 0.942% [at 3.27 µM]. Also, the results for the activity, negative = inhibition in [13] and in [15] were 0.713% [at 2.12 µM] and 9.52% [at 2.17 µM], respectively. Also, the activity change, negative = inhibition in [6] is -4.85% [at 3.27 µM]; in experiment [7], -10.7% [at 3.27 µM].
